Screening results deposited in PubChem BioAssay by several laboratories.
Compounds with a hit are over-represented: about 7.9% of the library has one in this group of screens.
M1 antagonist: M1 muscarinic receptor (rat) antagonism; 64,000 compounds, 3.4% hits; B-score at 10 µM; CHO-M1 cells, Fluo-4 calcium, ACh EC80 antagonist mode; stronger effect = lower value;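 active = calcium fluorescence response, raw or row-and-column corrected B-score, differing from the plate sample mean either way at a set confidence level, mostly lower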
M1 ag: activates the M1 muscarinic receptor | CHO-M1 cells, Fluo-4 calcium fluorescence, agonist mode; stronger effect = higher value | B-score at 10 µM | 64,000 compounds, 3% hits | AID 626;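 active = fluorescence rise, raw or as B-score row- and column-corrected plate score, outside the 99.7% band of its plate's samples, either direction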
Her2 expr inh: Her2 kinase expression inhibition; AID 645; SKBR-3 HER2 protein level, AlphaScreen, 18-24 h; stronger effect = lower value; P04626; 65,000 compounds, 0.69% hits; HER2 level % of control, % at 10 µM;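 active = HER2 level under 5% of the carrier-only control; inconclusive = no clear call, values can overlap the other calls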;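 also: 100% = DMSO carrier and 0% = 500 nM PU-H71 HSP90 inhibitor; lower value means stronger loss of Her2 protein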
PLAP activator: activates human placental alkaline phosphatase. P05187. purified PLAP enzyme, luminescent substrate read-out; stronger effect = higher value. activation fold at 20 µM. 96,000 compounds, 1.2% hits. AID 696; in the data active = activation fold above about 2
Cav32 inh: human Cav3.2 channel inhibition, primary screen | B-score at 10 µM | O95180 | 100,000 compounds, 4% hits | Cav3.2-expressing cells, Fluo-4 calcium fluorescence FDSS; stronger effect = lower value;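 active = single-dose well whose peak fluorescence ratio is a statistical outlier from its plate by either plate-standardised score or position-corrected B-score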
M1 ag confirm: confirmation of rat M1 muscarinic receptor agonists; shares compounds with M1 ag; CHO-M1 cells, Fluo-4 calcium fluorescence, agonist mode; actives lie on both sides; fluorescence change (max-min) at 10 µM; 1,700 compounds, 19% hits; AID 1488;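 active = fluorescence change differs from the solvent-only DMSO control mean at a set confidence level in both duplicate runs; inconclusive = differs from solvent-only control mean in just one of two runs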;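 also: an EC20 dose of acetylcholine follows compound addition during the same imaging run; raw fluorescence intensity difference in instrument units with no normalization to controls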
M4 ag counter: counter-screen for M1 agonists: activity at rat M4 receptor; 1,700 compounds, 9% hits; fluorescence change (max-min) at 10 µM; AID 1741; CHO M4/Gqi5 cells, Fluo-4 calcium fluorescence, agonist mode; actives lie on both sides; shares compounds with M1 ag;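 active = fluorescence change differing from the plate's solvent-only control wells at 99.7% confidence in both duplicates, whether higher or lower; inconclusive = differs from solvent controls in only one of two duplicates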
Target sequence (P08485 whole entry, looked up): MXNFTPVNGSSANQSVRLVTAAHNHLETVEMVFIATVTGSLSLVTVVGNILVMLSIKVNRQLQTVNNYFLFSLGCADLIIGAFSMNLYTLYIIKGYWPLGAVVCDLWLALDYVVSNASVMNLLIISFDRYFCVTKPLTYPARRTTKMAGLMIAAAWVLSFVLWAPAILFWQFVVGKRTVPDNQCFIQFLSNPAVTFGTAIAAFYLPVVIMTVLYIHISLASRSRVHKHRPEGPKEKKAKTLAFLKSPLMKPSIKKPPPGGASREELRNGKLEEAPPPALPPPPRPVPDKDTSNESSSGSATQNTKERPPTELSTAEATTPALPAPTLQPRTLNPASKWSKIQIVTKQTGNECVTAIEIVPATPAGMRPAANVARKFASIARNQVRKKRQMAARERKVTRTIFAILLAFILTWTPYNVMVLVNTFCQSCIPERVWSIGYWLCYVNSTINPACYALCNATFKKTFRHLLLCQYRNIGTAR
* hit, by the source's call; u = inconclusive; x = no result given.

SMILES	M1 antagonist	M1 ag	Her2 expr inh	PLAP activator	Cav32 inh	M1 ag confirm	M4 ag counter
CCOC(=O)N1CCN(Cc2nc(N)nc(Nc3ccc(Oc4ccccc4)cc3)n2)CC1	x	x	x	1.6	-1.19	x	x
O=C(NCCSc1c[nH]c2ccccc12)c1ccc2c(c1)OCO2	x	x	x	x	-3.56	x	x
CCOC(=O)c1cnc2ccc(Br)cc2c1NCCO	-0.0168	0.406	159.9	0.9	0.144	x	x
Cc1ccccc1-c1nc(-c2ccc(NC(=O)c3ccc4c(c3)OCO4)cc2)no1	x	x	x	1.3	-0.379	x	x
Cc1ccc(C2CC(=O)c3cnc(N4CCc5ccccc5C4)nc3C2)cc1 (centres undefined)	x	x	x	1	-3.54	x	x
O=C(Nc1nccs1)c1cc(N2CCOCC2)nc2ccccc12	-0.438	3.07*	102.7	1.2	0.542	-9.04	-29.2
O=c1c2ccccc2nc(SCc2cccc(F)c2)n1Cc1ccco1	-0.244	-0.0347	100.5	1.2	-3.38	x	x
O=C(NCc1ccccc1)NC1(C(=O)N2CCN3CCCC3C2)CCCCC1 (centres undefined)	x	x	x	x	0.31	x	x
O=C(NC1CCCCCC1)C1C2C=CC3(CN(Cc4cccnc4)C(=O)C13)O2 (centres undefined)	0.0921	-0.0888	103.2	1.2	-0.837	x	x
O=C(Cn1ccc2ccccc2c1=O)NCCC(=O)N1CCN(C2CCCCC2)CC1	-0.863	17*	94.5	1.7	0.136	-1.51	-24.5
COCCn1c(CN2CCN(c3ccccc3F)CC2)nc2c1c(=O)n(C)c(=O)n2C	-0.211	0.0177	114.1	x	x	x	x
COc1ccccc1C(=O)Nc1cccc(-c2cn3ccsc3n2)c1	0.251	4.69*	70.0	1.1	0.186	u	-40.3
O=C(Nc1cccc(-c2cn3ccsc3n2)c1)c1ccccc1	-0.732	0.471	90.2	1.4	1.08	x	x
Cc1cc(C(C)(C)C)oc1C(=O)N(CC(=O)NC1CCCC1)Cc1ccc(F)cc1	x	x	x	0.9	-1.33	x	x
CCCCC1(C)OC(=O)C(=Cc2ccc(N(C)C)cc2)C(=O)O1 (centres undefined)	x	x	x	1.2	0.264	x	x
Cc1ccc(C)c(OCC(O)CN2C(C)CCCC2C)c1 (centres undefined)	-1.46*	2.52*	89.6	0.9	0.272	-29.2*	-55.1
Cc1ccc(C(=O)/C=C/c2ccccc2)o1	x	x	x	0.7	0.117	x	x
CCCc1nnc(NC(=O)CCC(=O)N2CCN(CCOc3ccc(C)cc3)CC2)s1	-1.6	20*	109.0	1.5	-1.84	-7.25	-34.7
CCC(Sc1nnc(-c2ccc(C)c(Cl)c2)n1CC)C(=O)Nc1nccs1 (centres undefined)	-0.0986	5.25*	110.5	1.8	-5.74*	-12.7	-55.5
CCn1cc(C(=O)Nc2ccc3c(c2)OCCO3)c2cc(OC)c(OC)cc2c1=O	-0.0093	4.13*	87.5	1.6	0.135	u	-47.4
CCn1c(CCn2ccnc2C)n[nH]c1=S	-7.26*	52.8*	82.5	0.9	-0.608	225*	u
c1coc(-c2nn3c(Cn4nnc5ccccc54)nnc3s2)c1	0.121	0.0192	78.4	0.9	-0.226	x	x
COC(C[C@@H]1O[C@H]1[C@H](O)[C@@H](C)OCc1ccccc1)OC	x	x	x	x	-0.0264	x	x
O=c1cc(CNC2CCCCC2)c2ccccc2[nH]1	-0.199	-3.02*	103.4	1.4	-0.24	u	-48.4
CCCCP(=O)(CCCC)Cc1ccccc1	x	x	x	0.9	-0.458	x	x
O=C(Nc1nnc(CCN2CCCCC2)s1)C1CCCCC1	-1.66	2.66*	88.1	0.9	0.674	u	-75.8
Cc1cc(=O)oc2cc(OCC(=O)OCc3nnc(-c4ccccc4)o3)ccc12	-0.167	36.7*	90.1	1.2	0.401	-4.51	-21
COc1cc(C(=O)Nc2ccc3c(c2)OCCO3)ccc1OC(C)C	0.732	3.71*	76.6	1.3	x	-24.8	-39.8
O=C(Cc1c(O)c2ccccc2[nH]c1=O)NC1CCCCCC1	-0.743	-0.283	90.1	0.9	0.587	x	x
c1cc2c(cc1-c1cnc3n1CCC3)OCCO2	-2.54	2.63*	103.4	0.9	-0.818	u	-61
